This is a sample that favours compounds with a hit; in the whole collection about 28% have one here.
CYP2C9 act: activators of human CYP2C9 | P11712 | recombinant CYP2C9, luciferin-H conversion, luminescence; hits give high values; factor 1 = untreated enzyme, 0 = blocked | activation factor at 5 µM | 96,000 tested, 1.4% active | AID 1024;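 active = activation factor of 2 or more for CYP2C9 at a 5 µM dose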
CYP2C19 inh: blocks human cytochrome P450 2C19; CYP2C19 Supersomes, luciferin-H EGE luminescence, 30 min; 96,000 tested, 21% active; P33261; AID 778; inhibition, % at 5 µM;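 active = CYP2C19 inhibition above a set limit at 5 µM in the primary screen, cut at about 50% in these data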
Target sequence (P33261 whole entry, looked up): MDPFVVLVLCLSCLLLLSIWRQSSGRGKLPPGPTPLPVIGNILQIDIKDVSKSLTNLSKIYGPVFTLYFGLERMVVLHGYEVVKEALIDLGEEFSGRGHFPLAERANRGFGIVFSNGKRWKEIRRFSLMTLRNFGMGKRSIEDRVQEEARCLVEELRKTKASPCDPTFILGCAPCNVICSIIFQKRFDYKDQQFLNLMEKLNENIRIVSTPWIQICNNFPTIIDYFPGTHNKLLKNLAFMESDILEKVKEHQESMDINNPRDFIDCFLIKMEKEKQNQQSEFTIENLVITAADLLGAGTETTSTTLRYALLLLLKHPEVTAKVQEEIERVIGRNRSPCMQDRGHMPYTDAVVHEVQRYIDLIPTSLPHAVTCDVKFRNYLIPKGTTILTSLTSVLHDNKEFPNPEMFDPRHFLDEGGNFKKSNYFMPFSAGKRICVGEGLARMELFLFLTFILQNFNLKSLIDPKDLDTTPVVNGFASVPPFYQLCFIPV
CD11b adhes enh: CD11b/CD18-fibrinogen binding enhancement; K562 CD11b/CD18 adhesion to fibrinogen, ATPlite luminescence; P05107+P11215; AID 1499; activation, % at 10 µM; 93,000 tested, 0.07% active;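 active = 10 µM primary screen giving 50% or more activity, confirmed by 40% or more on retest at that dose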
CYP2C19 activ: activators of human cytochrome P450 2C19; P33261; recombinant CYP2C19, luciferin-H EGE luminescence; hits give high values; 0 = fully inhibited enzyme, 1 = untreated enzyme; activation factor at 5 µM; 96,000 tested, under 10 active; AID 1025;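 active = activation factor of at least 2 at 5 µM in the primary screen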
CYP2C9 inh: blocks human cytochrome P450 2C9 | inhibition, % at 5 µM | CYP2C9 Supersomes, luciferin-H conversion, luminescence | P11712 | 96,000 tested, 20% active;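 active = blocking of liver enzyme CYP2C9 beyond about 50% at 5 µM, limit read from the data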
CD11b adhes inh: CD11b/CD18-fibrinogen binding inhibition; P05107+P11215; K562 CD11b/CD18 adhesion to fibrinogen, ATPlite luminescence; Mn2+ added to activate the integrin; inhibition, % at 10 µM; 93,000 tested, 0.54% active;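 active = primary inhibition of 50% or more at 10 µM, then 40% or more on retest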
Of the large screens only hits and unclear results are named; the others gave an inactive call.

CC(=O)N1c2c(cc(Br)cc2S(=O)(=O)NCc2cccnc2)CC1C (stereo not given)	none
Cc1ccc2nc(SCC(=O)N3CCOCC3)[nH]c2c1	CYP2C19 inh 68
CCc1ccc(C2CC(c3ccc(F)cc3)Nc3nc(N)nn32)cc1 (stereo not given)	CYP2C19 inh 51
S=C(NCc1cccnc1)Nc1cccc(Cl)c1	CYP2C19 inh 72.9, CYP2C9 inh 66.1 (no result: CD11b adhes enh, CD11b adhes inh)
CC(C)(CO)NCC(O)COc1ccc2c(c1)CCC2 (stereo not given)	none (no result: CYP2C9 act, CYP2C19 inh, CYP2C19 activ, CYP2C9 inh)
CN(C)c1nc(SCc2ccccc2)nc(N2CCOCC2)n1	none (no result: CD11b adhes enh, CD11b adhes inh)
CSCC[C@H](NC(=O)c1nn(C)c(=O)c2ccccc12)c1nc2ccccc2[nH]1	CYP2C9 inh 94 (no result: CD11b adhes enh, CD11b adhes inh)
O=C(Nc1nc2ccccc2s1)C1CC(=O)N(c2ccc(Br)cc2)C1 (stereo not given)	none
O=C1CSC(c2cn(-c3ccccc3)nc2-c2cc3ccccc3o2)N1Cc1ccccc1 (stereo not given)	CYP2C19 inh 53.7, CYP2C9 inh 88.9
Cc1nn(CCc2n[nH]c(=S)n2C2CCCCC2)c(C)c1Br	none (no result: CD11b adhes enh, CD11b adhes inh)
CCOC(=O)Cc1nnc2c(Nc3ccc(Cl)cc3)nc3nonc3n12	none
CCC1=NN(C(=O)CCc2ccccc2O)C(O)(C(F)(F)F)C1 (stereo not given)	none (no result: CYP2C9 act, CYP2C19 inh, CYP2C19 activ, CYP2C9 inh)
COc1ccccc1CNC(=O)C1CCN(S(=O)(=O)c2ccc3c(c2)OCCCO3)CC1	none (no result: CYP2C9 act, CYP2C19 inh, CYP2C19 activ, CYP2C9 inh)
COCCN1CN=C(Nc2nc3ccccc3s2)NC1	none (no result: CD11b adhes enh, CD11b adhes inh)
Cc1ccc(S(=O)(=O)N(CC(=O)NCCSc2ccccn2)c2cc(C)cc(C)c2)cc1	CYP2C9 inh 79
CCc1nnc(NC(=O)CSc2nc3ccccc3o2)s1	CYP2C9 inh 58.7
CC(C)NC(=O)CC(=O)N/N=C/c1ccc(F)cc1	none (no result: CD11b adhes enh, CD11b adhes inh)
O=C(Nc1ccccc1O)c1cc(S(=O)(=O)N2CCOCC2)c(Cl)cc1Cl	none
O=C(CSCc1ccc(Cl)cc1)NCc1ccc2c(c1)OCO2	CYP2C9 inh 99.8
CCC(C)(C)n1nnnc1C(c1cccs1)N1CCc2ccccc21 (stereo not given)	CYP2C9 inh 53
Cc1cc(N2CCN(c3cccc(C(F)(F)F)c3)CC2)n2ncnc2n1	none
CCN(CC)C(=O)CN(c1ccc(Cl)cc1)S(=O)(=O)c1ccccc1	CYP2C19 inh 68
CCn1c(SCC(=O)NCCOc2ccccc2)nc2ccccc2c1=O	CYP2C19 inh 69, CYP2C9 inh 57
O=C(NC1(C(F)(F)F)NC(=O)N(Cc2ccccc2)C1=O)c1cccnc1 (stereo not given)	none
Cc1c(-c2ccco2)[n+](=O)c2c(n1[O-])CCCCC2	none
O=C(O)c1cnn(-c2ccccc2)c1-c1ccccc1	none
CCn1c(SCc2nc3ccccc3s2)nnc1-c1ccccc1	CYP2C19 inh 99.0
C=CCn1c(SCC(=O)Nc2ncc(Cc3cc(Cl)ccc3Cl)s2)nnc1-c1ccncc1	CYP2C19 inh 56.1
CCOC(=O)CSc1cc(C)nc(NC(C)=O)n1	none
COc1cc(NS(=O)(=O)c2ccc(NC(=O)COc3ccccc3C)cc2)nc(OC)n1	CYP2C9 inh 91
CCC1CCC(NC2CCCCNC2=O)CC1 (stereo not given)	none
c1ccc(SCc2nc(-c3ccccn3)no2)cc1	CYP2C19 inh 76
CCOC(=O)CC(=O)CSc1nnc2sc3ccccc3n12	CYP2C9 act 2.3
O=C(NCc1ccncc1)Nc1cccc(Cl)c1	CYP2C19 inh 90, CYP2C9 inh 81
CCCCOc1ccc(C(=O)Nn2cnnc2)cc1	CYP2C19 inh 93, CYP2C9 inh 93
O=C(c1ccccc1)c1nn(-c2ccccc2)c(=O)cc1C(F)(F)F	none (no result: CD11b adhes enh, CD11b adhes inh)
N#CC(c1ccc(O)cc1)N1CCCCC1 (stereo not given)	none
O=C(CSc1nccn1Cc1ccccc1)NCc1ccccc1	CYP2C19 inh 89, CYP2C9 inh 56
COc1ccc(Cl)cc1NC(=O)CN(C1CCCCC1)S(C)(=O)=O	CYP2C19 inh 99, CYP2C9 inh 90
O=C(/C=C/c1ccc(Cl)cc1)NC(=S)Nc1ccc(N2CCOCC2)c(Cl)c1	none (no result: CYP2C9 act, CYP2C19 inh, CYP2C19 activ, CYP2C9 inh)
CCOC(=O)c1c(-c2cccs2)csc1NC(=O)CN1CCOCC1	CYP2C9 inh 73
Cc1ccccc1Cn1c(=O)n(CCC(=O)NCc2ccc3c(c2)OCO3)c(=O)c2ccccc21	none
c1ccc(CN2CCN(c3ncccn3)CC2)nc1	CYP2C19 inh 54
CCOC(=O)c1c(C=O)c(C)n(Cc2ccc(Cl)cc2)c1C	CYP2C9 inh 84
O=C(Nc1ccc2snnc2c1)Nc1cccc2ccccc12	none
Cc1ccccc1Nc1nnc(SCC(=O)Nc2ccccc2[N+](=O)[O-])s1	none (no result: CYP2C9 act, CYP2C19 inh, CYP2C19 activ, CYP2C9 inh)
CC(=O)C1=C(O)CCC1=N	none
CCN(C(=O)Cc1cccs1)c1nnc(-c2cccnc2)s1	CYP2C9 inh 50
CC(=O)Nc1ccc(S(=O)(=O)NC2(C(F)(F)F)N=C(c3ccccc3)NC2=O)cc1 (stereo not given)	none
O=C(NCCc1ccccn1)C1CC(=O)N(Cc2ccccc2Cl)C1 (stereo not given)	CYP2C19 inh 68
COc1ccc(-n2sc3c(c2=S)-c2cc(OC)ccc2NC3(C)C)cc1	CYP2C9 inh 82
Cc1ccc(S(=O)(=O)NCc2cccnc2)s1	none
O=C(CSc1nnc(-c2ccncc2)o1)Oc1ccccc1	none
Cc1ccc(-n2c(C)nnc2SCC(=O)N2CCc3ccccc3C2)cc1	none (no result: CYP2C9 act, CYP2C19 inh, CYP2C19 activ, CYP2C9 inh)
O=C(Nc1cccc(Cl)c1)N(Cc1nc2ccccc2c(=O)[nH]1)Cc1cccs1	none (no result: CYP2C9 act, CYP2C19 inh, CYP2C19 activ, CYP2C9 inh)
O=S(=O)(NCCCCCNS(=O)(=O)c1ccc(F)cc1)c1ccc(F)cc1	CYP2C19 inh 54, CYP2C9 inh 73
COc1ccc(C2CC(c3cccc(C)c3)n3ncnc3N2)cc1 (stereo not given)	CYP2C19 inh 95.6, CYP2C9 inh 61.3
CC(Cc1cccs1)NC(=O)Nc1cccc(Cl)c1 (stereo not given)	CYP2C19 inh 65.6
Cc1c(O)ccc(-c2[nH]ncc2-c2nc3ccccc3s2)c1O	CYP2C19 inh 87, CYP2C9 inh 69
Cc1ccc(S(=O)(=O)N2CCCN(S(=O)(=O)C3CCS(=O)(=O)C3)CC2)cc1 (stereo not given)	none
Cc1csc(=Nc2ccc(S(=O)(=O)N3CCOCC3)cc2)n1Cc1ccco1	CYP2C9 inh 64
CCN(CC)c1ncnc2sc(C(=O)N3CCN(c4ccccc4)CC3)c(C)c12	CYP2C9 inh 62.5
COCc1nnc(NC(=O)CCSc2ccccc2)s1	none

Screening results as filed in PubChem BioAssay.
